The source made the active and inactive calls.
Legend:
[1] = tested on: PRMT1 (protein arginine N-methyltransferase 1); test: PRMT1 binders on small-molecule microarrays, primary screen, biochemical, small-molecule microarray, 635 nm fluorescence (AID 1088); conditions: small-molecule microarray binding, higher = more signal;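 also: binding of Prmt1 protein to compounds spotted on small-molecule microarray slides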
[2] = yeast growth modulation, basal conditions, primary screen, YJM789 clinical isolate, OD600, 24 h (AID 1089);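 also: growth of clinical yeast isolate S. cerevisiae YJM 789 seeded 1000 cells per well; test concentration not given here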; conditions: S. cerevisiae YJM789 growth, higher = more signal, called active from +8 up or from −8 down
[3] = fission yeast growth modulation, primary screen, strain 972, OD600, 24 h, no modulator (AID 1090);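 also: basal condition with compound alone and no growth modifier present; test concentration not given here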; conditions: S. pombe 972 growth, higher = more signal, called active from +8 up or from −8 down
[4] = S. cerevisiae growth modulation with rapamycin, primary screen, strain BY4716, OD600, 96 h (AID 1091); conditions: higher = more signal, called active from +8 up or from −8 down; also: test concentration not given here
[5] = target: Torsin-1A-interacting protein 2 (Homo sapiens) (UniProt Q8NFQ8); test: LULL1 binders on small-molecule microarray, primary screen, cell lysate, human LULL1 lysate, 635/667 nm fluorescence (AID 1092); conditions: hLULL1 lysate binding, 635 nm fluorescence, higher = more signal;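 also: probe is lysate of COS7 cells overexpressing human LULL1; score merges per-feature 667 nm fluorescence with signal-to-noise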
Chain of Torsin-1A-interacting protein 2 (Homo sapiens) (Q8NFQ8 whole entry, looked up): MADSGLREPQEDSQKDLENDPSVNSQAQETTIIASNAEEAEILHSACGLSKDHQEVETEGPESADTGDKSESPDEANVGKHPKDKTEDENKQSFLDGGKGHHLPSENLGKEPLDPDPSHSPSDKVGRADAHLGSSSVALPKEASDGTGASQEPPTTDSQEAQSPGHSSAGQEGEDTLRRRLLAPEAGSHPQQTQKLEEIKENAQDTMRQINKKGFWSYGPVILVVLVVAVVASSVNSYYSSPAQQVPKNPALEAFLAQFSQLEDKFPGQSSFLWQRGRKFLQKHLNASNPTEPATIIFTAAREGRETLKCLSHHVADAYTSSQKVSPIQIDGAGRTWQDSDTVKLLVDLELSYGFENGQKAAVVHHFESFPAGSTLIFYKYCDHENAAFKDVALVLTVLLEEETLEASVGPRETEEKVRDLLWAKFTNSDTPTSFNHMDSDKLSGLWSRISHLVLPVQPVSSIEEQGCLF

[6] = E. coli growth modulation, two-sided OD650, primary screen, E. coli filamentation project, strain DRC41, 24 h (AID 1093); conditions: OD650, 24 h, higher = more signal, called active from +8 up or from −8 down;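 also: MC1000 strain lacking acrAB efflux and sulA so SOS filamentation is blocked; test concentration not given here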
[7] = small-molecule microarray binders of probe aLefty2, primary screen, biochemical, biotinylated probe, 635/667 nm fluorescence (AID 1094); conditions: higher = more signal;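 also: score merges spot fluorescence near 667 nm with spot signal-to-noise ratio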
[8] = tested on: Noggin (protein binding on small-molecule microarray); test: Noggin binders on small-molecule microarray, primary screen, biochemical, 635/667 nm fluorescence (AID 1095); conditions: 635 nm fluorescence, higher = more signal;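 also: score merges 667 nm feature fluorescence with signal to noise over triplicate slides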
[9] = target: Neurogenic locus notch homolog protein 3 (Homo sapiens) (UniProt Q9UM47); test: NOTCH3 binders on small-molecule microarray, primary screen, biochemical, 635/667 nm fluorescence (AID 1096); conditions: NOTCH3 binding, 635 nm fluorescence, higher = more signal
Chain of Neurogenic locus notch homolog protein 3 (Homo sapiens) (Q9UM47 whole entry, looked up): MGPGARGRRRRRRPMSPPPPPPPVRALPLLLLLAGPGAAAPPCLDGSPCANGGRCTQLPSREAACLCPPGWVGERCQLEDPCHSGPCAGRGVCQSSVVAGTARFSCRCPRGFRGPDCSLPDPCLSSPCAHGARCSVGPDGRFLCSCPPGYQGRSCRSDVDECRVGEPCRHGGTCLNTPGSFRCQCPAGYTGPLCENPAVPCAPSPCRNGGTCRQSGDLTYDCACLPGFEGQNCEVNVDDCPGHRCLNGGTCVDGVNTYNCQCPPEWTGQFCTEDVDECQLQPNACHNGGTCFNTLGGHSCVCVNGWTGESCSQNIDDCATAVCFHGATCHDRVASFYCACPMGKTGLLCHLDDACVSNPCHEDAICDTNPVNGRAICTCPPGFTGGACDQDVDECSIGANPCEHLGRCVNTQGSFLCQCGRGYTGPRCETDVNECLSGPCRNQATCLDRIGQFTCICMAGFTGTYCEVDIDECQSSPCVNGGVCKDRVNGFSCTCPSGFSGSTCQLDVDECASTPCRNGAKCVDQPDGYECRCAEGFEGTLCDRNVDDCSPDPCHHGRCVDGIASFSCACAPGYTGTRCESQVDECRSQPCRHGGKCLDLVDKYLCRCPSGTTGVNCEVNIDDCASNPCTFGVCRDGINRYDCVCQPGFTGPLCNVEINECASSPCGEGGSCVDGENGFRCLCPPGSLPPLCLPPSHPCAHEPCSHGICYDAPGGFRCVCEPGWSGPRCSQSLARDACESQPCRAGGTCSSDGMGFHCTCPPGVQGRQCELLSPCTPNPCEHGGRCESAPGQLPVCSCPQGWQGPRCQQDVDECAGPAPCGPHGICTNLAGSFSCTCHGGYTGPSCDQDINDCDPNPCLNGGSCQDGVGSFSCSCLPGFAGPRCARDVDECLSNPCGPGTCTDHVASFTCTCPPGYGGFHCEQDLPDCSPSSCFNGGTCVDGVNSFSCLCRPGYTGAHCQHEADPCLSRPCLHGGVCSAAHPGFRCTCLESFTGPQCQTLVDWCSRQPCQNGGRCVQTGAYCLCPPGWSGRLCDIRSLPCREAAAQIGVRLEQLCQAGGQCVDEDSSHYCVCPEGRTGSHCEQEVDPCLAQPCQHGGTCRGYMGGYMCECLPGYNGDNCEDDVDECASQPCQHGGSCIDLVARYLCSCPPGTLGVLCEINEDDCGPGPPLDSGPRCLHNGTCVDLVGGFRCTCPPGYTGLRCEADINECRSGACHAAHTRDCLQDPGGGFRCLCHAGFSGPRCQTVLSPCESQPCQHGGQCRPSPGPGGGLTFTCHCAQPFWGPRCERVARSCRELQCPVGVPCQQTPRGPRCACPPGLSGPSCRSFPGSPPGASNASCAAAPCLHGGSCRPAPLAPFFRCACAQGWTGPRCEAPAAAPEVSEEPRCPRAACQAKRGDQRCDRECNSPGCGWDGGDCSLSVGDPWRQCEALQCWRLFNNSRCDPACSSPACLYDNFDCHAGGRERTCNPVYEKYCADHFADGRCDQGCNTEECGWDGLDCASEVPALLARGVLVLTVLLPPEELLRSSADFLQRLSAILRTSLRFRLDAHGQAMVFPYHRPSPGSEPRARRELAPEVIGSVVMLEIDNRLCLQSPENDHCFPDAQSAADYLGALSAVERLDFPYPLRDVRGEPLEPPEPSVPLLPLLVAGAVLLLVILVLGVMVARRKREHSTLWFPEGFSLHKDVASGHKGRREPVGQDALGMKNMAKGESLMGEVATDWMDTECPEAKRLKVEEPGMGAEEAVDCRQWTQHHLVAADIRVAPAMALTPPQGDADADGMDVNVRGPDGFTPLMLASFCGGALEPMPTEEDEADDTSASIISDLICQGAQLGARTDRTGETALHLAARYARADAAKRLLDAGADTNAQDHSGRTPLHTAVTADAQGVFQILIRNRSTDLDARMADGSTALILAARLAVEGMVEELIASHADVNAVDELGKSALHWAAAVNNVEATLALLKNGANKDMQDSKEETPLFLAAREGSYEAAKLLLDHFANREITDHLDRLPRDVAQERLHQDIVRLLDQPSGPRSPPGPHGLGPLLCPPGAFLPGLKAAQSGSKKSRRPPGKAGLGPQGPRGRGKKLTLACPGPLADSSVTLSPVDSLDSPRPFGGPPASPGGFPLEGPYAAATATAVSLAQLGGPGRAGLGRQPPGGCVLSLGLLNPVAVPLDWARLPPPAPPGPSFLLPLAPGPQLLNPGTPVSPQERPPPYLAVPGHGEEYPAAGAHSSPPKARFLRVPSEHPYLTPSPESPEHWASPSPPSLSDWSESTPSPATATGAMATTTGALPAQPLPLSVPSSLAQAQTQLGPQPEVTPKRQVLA

[10] = small-molecule microarray binders of probe aEGFR, primary screen, biochemical, biotinylated probe, 635/667 nm fluorescence (AID 1097); conditions: higher = more signal;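 also: probe is a biotinylated anti-EGFR antibody binding compounds printed on slides; score combines fluorescence near 667 nm and signal to noise of each spot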
[11] = tested on: Plasmodium falciparum Sir2 (PF13_0152, Sir2A); test: pfSir2 binders on small-molecule microarrays, primary screen, biochemical, small-molecule microarray, 635 nm fluorescence (AID 1098); conditions: small-molecule microarray binding, fluorescence 635 nm; higher = more signal;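 also: score merges spot fluorescence intensity with its signal-to-noise ratio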
[12] = small-molecule microarray binders of probe aDKK1, primary screen, biochemical, biotinylated probe, 635/667 nm fluorescence (AID 1099); conditions: higher = more signal;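 also: score merges 667nm spot fluorescence with signal to noise across triplicate slides; reference of the scale not given here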
[13] = small-molecule microarray binders of probe aCHRDL2, primary screen, biochemical, biotinylated probe, 635/667 nm fluorescence (AID 1100); conditions: higher = more signal
[14] = splicing luciferase reporter signal modulators, primary screen, spliceosome inhibition project, cell-based, HEK293, splice +/- reporter (AID 1101); conditions: luminescence, 24 h, higher = more signal, called active from +8 up or from −8 down;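 also: HEK293 cells carrying a splicing-competent luciferase reporter gene; test concentration not given here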
[15] = target: Fibroblast growth factor 10 (Homo sapiens) (UniProt O15520); test: FGF10 binders on small-molecule microarrays, primary screen, biochemical, small-molecule microarray, 635 nm fluorescence (AID 1102); conditions: FGF10 binding, fluorescence 635 nm, higher = more signal
Chain of Fibroblast growth factor 10 (Homo sapiens) (O15520 whole entry, looked up): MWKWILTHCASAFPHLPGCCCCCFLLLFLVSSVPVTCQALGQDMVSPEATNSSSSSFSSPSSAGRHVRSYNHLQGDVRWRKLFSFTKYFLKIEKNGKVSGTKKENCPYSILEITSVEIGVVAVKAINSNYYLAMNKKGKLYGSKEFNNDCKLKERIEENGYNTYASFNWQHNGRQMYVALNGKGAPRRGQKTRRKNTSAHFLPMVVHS

[16] = tested on: glycogen synthase kinase-3 (GSK3A per assay name; protocol says GSK3B); test: GSK3 binders on small-molecule microarrays, primary screen, biochemical, small-molecule microarray, 635 nm fluorescence, GSK3A (AID 1103); conditions: small-molecule microarray binding, fluorescence 635 nm; higher = more signal; also: the record names both GSK3A and GSK3B
[17] = target: Epidermal growth factor receptor (Homo sapiens) (UniProt P00533); test: EGFR binders on small-molecule microarrays, primary screen, biochemical, small-molecule microarray, 635 nm fluorescence (AID 1104); conditions: EGFR binding, higher = more signal;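 also: score merges 667 nm emission intensity with spot signal to noise over triplicate slides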
Chain of Epidermal growth factor receptor (Homo sapiens) (P00533 whole entry, looked up): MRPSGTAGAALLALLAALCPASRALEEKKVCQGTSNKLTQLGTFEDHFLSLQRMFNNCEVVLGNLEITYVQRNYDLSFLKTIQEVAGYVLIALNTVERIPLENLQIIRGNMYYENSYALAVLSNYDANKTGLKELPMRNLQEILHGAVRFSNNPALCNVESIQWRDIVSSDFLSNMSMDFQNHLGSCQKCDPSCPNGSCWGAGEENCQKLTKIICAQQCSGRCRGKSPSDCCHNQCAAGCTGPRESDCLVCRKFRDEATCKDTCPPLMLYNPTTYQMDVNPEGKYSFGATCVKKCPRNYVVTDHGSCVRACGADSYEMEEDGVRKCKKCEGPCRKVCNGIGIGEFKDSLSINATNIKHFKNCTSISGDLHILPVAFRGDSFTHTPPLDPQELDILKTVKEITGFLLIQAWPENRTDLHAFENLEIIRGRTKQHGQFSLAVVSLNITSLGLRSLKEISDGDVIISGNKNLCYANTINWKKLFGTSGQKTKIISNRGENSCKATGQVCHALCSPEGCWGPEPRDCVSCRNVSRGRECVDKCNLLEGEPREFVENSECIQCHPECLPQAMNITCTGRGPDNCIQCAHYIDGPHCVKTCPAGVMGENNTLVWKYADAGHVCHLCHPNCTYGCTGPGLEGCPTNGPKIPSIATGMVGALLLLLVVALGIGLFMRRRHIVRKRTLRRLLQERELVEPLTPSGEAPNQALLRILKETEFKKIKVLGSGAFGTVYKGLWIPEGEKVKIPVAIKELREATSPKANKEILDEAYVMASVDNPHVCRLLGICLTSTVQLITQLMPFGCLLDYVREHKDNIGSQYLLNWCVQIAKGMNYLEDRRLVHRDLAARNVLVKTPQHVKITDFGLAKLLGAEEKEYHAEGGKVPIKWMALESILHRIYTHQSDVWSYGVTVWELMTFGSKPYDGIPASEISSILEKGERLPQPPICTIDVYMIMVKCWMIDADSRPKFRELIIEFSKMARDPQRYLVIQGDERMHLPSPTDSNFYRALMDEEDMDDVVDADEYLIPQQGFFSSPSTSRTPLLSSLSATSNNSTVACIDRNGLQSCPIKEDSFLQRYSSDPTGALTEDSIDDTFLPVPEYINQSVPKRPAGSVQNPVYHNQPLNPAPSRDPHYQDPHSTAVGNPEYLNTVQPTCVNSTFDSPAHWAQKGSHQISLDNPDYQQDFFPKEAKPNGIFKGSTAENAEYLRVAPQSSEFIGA

[18] = target: Follistatin-related protein 3 (Homo sapiens) (UniProt O95633); test: FSTL3 binders on small-molecule microarrays, primary screen, biochemical, small-molecule microarray, 635 nm fluorescence (AID 1105); conditions: FSTL3 binding, higher = more signal;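 also: score merges emission near 667 nm and signal to noise per printed spot across three slides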
Chain of Follistatin-related protein 3 (Homo sapiens) (O95633 whole entry, looked up): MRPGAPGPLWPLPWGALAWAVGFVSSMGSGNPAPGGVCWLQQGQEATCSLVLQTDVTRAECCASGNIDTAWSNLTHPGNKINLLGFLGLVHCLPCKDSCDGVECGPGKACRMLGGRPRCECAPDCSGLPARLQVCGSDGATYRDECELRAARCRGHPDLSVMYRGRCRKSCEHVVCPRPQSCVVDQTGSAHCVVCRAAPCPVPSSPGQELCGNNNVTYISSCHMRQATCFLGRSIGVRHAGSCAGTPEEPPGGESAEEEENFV

[19] = target: Dickkopf-related protein 1 (Homo sapiens) (UniProt O94907); test: DKK1 binders on small-molecule microarrays, primary screen, biochemical, small-molecule microarray, 635 nm fluorescence scan (AID 1106); conditions: DKK1 binding, higher = more signal;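 also: score merges emission near 667 nm with signal to noise over three replicate slides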
Chain of Dickkopf-related protein 1 (Homo sapiens) (O94907 whole entry, looked up): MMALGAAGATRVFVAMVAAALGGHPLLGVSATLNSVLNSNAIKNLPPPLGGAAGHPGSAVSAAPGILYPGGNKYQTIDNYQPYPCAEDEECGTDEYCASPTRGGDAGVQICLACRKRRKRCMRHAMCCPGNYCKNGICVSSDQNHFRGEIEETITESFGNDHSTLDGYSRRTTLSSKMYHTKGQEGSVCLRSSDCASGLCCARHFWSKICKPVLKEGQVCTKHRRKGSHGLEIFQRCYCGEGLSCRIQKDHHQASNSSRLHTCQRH

[20] = tested on: Inhibin beta A chain (activin A); test: INHBA (activin A) binders on microarrays, primary screen, biochemical, small-molecule microarray, 635 nm fluorescence scan (AID 1107); conditions: small-molecule microarray binding, higher = more signal;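 also: mouse activin A protein probed at 4.33 µg/mL on printed slides; score merges bound-protein fluorescence near 667 nm with spot signal-to-noise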

[N-]=[N+]=NCc1ccccc1[C@@H]1OC(c2ccc(OCCCO)cc2)=N[C@]1(Cc1ccccc1N=[N+]=[N-])C(=O)NCC(O)CO (stereo not given in full)
composite z-score [1]: 1.18 | z-score [2]: 0.263 (inactive) | z-score [3]: 0.21 (inactive) | z-score [4]: 0.622 (inactive) | composite z-score [5]: 3.29 | z-score [6]: 0.712 (inactive) | composite z-score [7]: 0.81 | composite z-score [8]: 0.92 | composite z-score [9]: 0.962 | composite z-score [10]: 0.235 | composite z-score [11]: 1.29 | composite z-score [12]: 1.28 | composite z-score [13]: 0.98 | z-score [14]: 1.25 (inactive) | composite z-score [15]: 0.846 | composite z-score [16]: 0.898 | composite z-score [17]: 0.0004 | composite z-score [18]: 0.418 | composite z-score [19]: 0.0477 | composite z-score [20]: 1.22

CCN(CC)c1ccc(N2CC=CC34O[C@@H]5C=CCCOC(=O)C5[C@H]3C(=O)N(C(C)CO)[C@@H]4C2=O)cc1 (stereo not given in full)
composite z-score [1]: 1.05 | z-score [2]: -1.01 (inactive) | z-score [3]: -1.6 (inactive) | z-score [4]: -0.399 (inactive) | composite z-score [5]: 2.11 | z-score [6]: -0.42 (inactive) | composite z-score [7]: 0.0815 | composite z-score [8]: 0.524 | composite z-score [9]: 0.61 | composite z-score [10]: -0.0702 | composite z-score [11]: 1.85 | composite z-score [12]: -0.24 | composite z-score [13]: 0.477 | z-score [14]: -0.0428 (inactive) | composite z-score [15]: 0.0925 | composite z-score [16]: 0.519 | composite z-score [17]: -0.79 | composite z-score [18]: -0.157 | composite z-score [19]: -0.0888 | composite z-score [20]: 1.42

COC(=O)[C@@]1(Cc2ccccc2)[C@H]2c3cc(C(=O)N(C)C)n(Cc4ccc(C(F)(F)F)nc4)c3C[C@H]2CN1C(=O)c1ccccc1
composite z-score [1]: 0.644 | z-score [2]: 1.06 (inactive) | z-score [3]: 1.28 (inactive) | z-score [4]: 1.67 (inactive) | composite z-score [5]: 3.69 | z-score [6]: -0.755 (inactive) | composite z-score [7]: 0.348 | composite z-score [8]: -0.498 | composite z-score [9]: 1.03 | composite z-score [10]: 0.228 | composite z-score [11]: 1.52 | composite z-score [12]: 1.17 | composite z-score [13]: 1.24 | z-score [14]: -1.16 (inactive) | composite z-score [15]: 1.08 | composite z-score [16]: 1.12 | composite z-score [17]: -0.405 | composite z-score [18]: 0.885 | composite z-score [19]: -0.547 | composite z-score [20]: 0.822

CN(C)c1ccc(C(O)C2C=CC3C(=O)N(Cc4ccccc4)C(=O)C3N2n2cnnc2)cc1 (stereo not given)
composite z-score [1]: -0.765 | z-score [2]: -1.24 (inactive) | z-score [3]: 0.396 (inactive) | z-score [4]: -0.528 (inactive) | composite z-score [5]: 0.0442 | z-score [6]: 0.372 (inactive) | composite z-score [7]: 0.123 | composite z-score [8]: 0.359 | composite z-score [9]: -0.139 | composite z-score [10]: -0.0649 | composite z-score [11]: 0.491 | composite z-score [12]: -0.393 | composite z-score [13]: 0.562 | z-score [14]: -0.394 (inactive) | composite z-score [15]: 0.13 | composite z-score [16]: -0.56 | composite z-score [17]: 0.268 | composite z-score [18]: -0.0523 | composite z-score [19]: 0.114 | composite z-score [20]: 1.28

O=C1C2C=CC(C(O)C3CCCCC3)N(n3cnnc3)C2C(=O)N1Cc1ccccc1 (stereo not given)
composite z-score [1]: 1.51 | z-score [2]: -0.509 (inactive) | z-score [3]: 0.266 (inactive) | z-score [4]: -0.98 (inactive) | composite z-score [5]: 3.15 | z-score [6]: 0.596 (inactive) | composite z-score [7]: 0.145 | composite z-score [8]: 0.915 | composite z-score [9]: 1.06 | composite z-score [10]: 0.0201 | composite z-score [11]: 0.815 | composite z-score [12]: 0.224 | composite z-score [13]: 0.623 | z-score [14]: -1.3 (inactive) | composite z-score [15]: 1.16 | composite z-score [16]: 1.1 | composite z-score [17]: 0.0887 | composite z-score [18]: 1.21 | composite z-score [19]: -0.0435 | composite z-score [20]: 1.13

C=CC[C@@]1(C(=O)OC)N=C(c2ccc(OCCCO)cc2)O[C@@H]1c1ccccc1N=[N+]=[N-]
composite z-score [1]: 1.54 | z-score [2]: -0.777 (inactive) | z-score [3]: -0.713 (inactive) | z-score [4]: 1.35 (inactive) | composite z-score [5]: 3.05 | z-score [6]: 0.643 (inactive) | composite z-score [7]: 0.346 | composite z-score [8]: 1.14 | composite z-score [9]: 1.07 | composite z-score [10]: 0.118 | composite z-score [11]: 1.5 | composite z-score [12]: 0.6 | composite z-score [13]: 1 | z-score [14]: -1.61 (inactive) | composite z-score [15]: 1.32 | composite z-score [16]: 1.32 | composite z-score [17]: 1.38 | composite z-score [18]: 1.22 | composite z-score [19]: 0.685 | composite z-score [20]: 0.767

COc1ccc(C(=O)Nc2cccc(CN3C(=O)[C@@]4(O[C@@H](CC(=O)N5CCC[C@H]5CO)[C@H]([Si](C)(C)c5ccc(OC)cc5)[C@H]4C)c4ccccc43)c2)cc1
composite z-score [1]: 1.55 | z-score [2]: -0.624 (inactive) | z-score [3]: 0.706 (inactive) | z-score [4]: -1.2 (inactive) | composite z-score [5]: 0.983 | z-score [6]: -0.126 (inactive) | composite z-score [7]: -0.102 | composite z-score [8]: 0.766 | composite z-score [9]: 0.957 | composite z-score [10]: -0.118 | composite z-score [11]: 1.21 | composite z-score [12]: -0.0379 | composite z-score [13]: -0.183 | z-score [14]: 1 (inactive) | composite z-score [15]: 0.43 | composite z-score [16]: 0.744 | composite z-score [17]: 0.527 | composite z-score [18]: 0.839 | composite z-score [19]: 0.496 | composite z-score [20]: 0.182

CC(C)NC(=O)[C@@]1(C)c2ccccc2C(=O)N(Cc2ccccc2)[C@H]1c1ccc(CO)cc1
composite z-score [1]: 1.53 | z-score [2]: -1.46 (inactive) | z-score [3]: 0.138 (inactive) | z-score [4]: -0.932 (inactive) | composite z-score [5]: 3.22 | z-score [6]: 1.11 (inactive) | composite z-score [7]: -0.13 | composite z-score [8]: -0.644 | composite z-score [9]: -0.554 | composite z-score [10]: -0.0035 | composite z-score [11]: 1.7 | composite z-score [12]: -0.152 | composite z-score [13]: 0.424 | z-score [14]: -0.44 (inactive) | composite z-score [15]: -1.2 | composite z-score [16]: -0.0543 | composite z-score [17]: -0.921 | composite z-score [18]: -0.394 | composite z-score [19]: -0.0744 | composite z-score [20]: -1.14

CN(C)CCCCNC(=O)[C@H]1C[C@H]2C(=O)NCC(=O)N2[C@H]1c1ccc(O)cc1
composite z-score [1]: 0.784 | z-score [2]: 0.873 (inactive) | z-score [3]: 0.981 (inactive) | z-score [4]: 0.144 (inactive) | composite z-score [5]: 1.21 | z-score [6]: 0.187 (inactive) | composite z-score [7]: -0.189 | composite z-score [8]: 0.15 | composite z-score [9]: 0.408 | composite z-score [10]: -0.139 | composite z-score [11]: 0.978 | composite z-score [12]: -0.114 | composite z-score [13]: 0.0669 | z-score [14]: -0.127 (inactive) | composite z-score [15]: -0.14 | composite z-score [16]: -0.286 | composite z-score [17]: -0.603 | composite z-score [18]: -0.107 | composite z-score [19]: 0.0896 | composite z-score [20]: -0.0569

COc1ccc([Si](C)(C)[C@@H]2[C@@H](CC(=O)N3CCC[C@H]3CO)O[C@]3(C(=O)N(Cc4ccc(N5CCOC5=O)cc4)c4ccccc43)[C@H]2C)cc1
composite z-score [1]: 1.45 | z-score [2]: -3.35 (inactive) | z-score [3]: -1.13 (inactive) | z-score [4]: -0.356 (inactive) | composite z-score [5]: 2.72 | z-score [6]: 0.985 (inactive) | composite z-score [7]: -0.242 | composite z-score [8]: 1.46 | composite z-score [9]: 0.912 | composite z-score [10]: -0.188 | composite z-score [11]: 1.4 | composite z-score [12]: -0.3 | composite z-score [13]: 0.135 | z-score [14]: -1.58 (inactive) | composite z-score [15]: 0.25 | composite z-score [16]: 0.946 | composite z-score [17]: -0.0626 | composite z-score [18]: 0.388 | composite z-score [19]: 0.366 | composite z-score [20]: 0.0014

Source: PubChem BioAssay
